Compounds with a hit are over-represented: about 21% of the library has one in this group of screens.
Pf growth 96h: inhibits malaria parasite growth, 96 h. P. falciparum luciferase reporter growth, 96 h. AID 504834. 6.9% of 320,000 active. Potency, µM (highest dose often 28.7 µM), most hits filed as inhibitors
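96 h incubation, 37 C, 5% CO2, of luciferase-reporter P. falciparum-infected RBCs (2% hematocrit, 0.05% parasitemia final) with test compounds; endpoint luminescence.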
Shiga toxin inh: inhibitors of Shiga toxin in Vero cells; Vero cells, Shiga toxin protein synthesis inhibition reporter; inhibition, % at 38.7 µM; 9.2% of 290,000 active; in the data active means inhibition mostly above about 28%, no sharp cut-off; inactive means mostly below about 43%
Pf growth 48h: inhibits P. falciparum growth in the first generation, 48 h. AID 504832. Potency, µM (doses to about 28.7 µM), usual class: inhibitors. P. falciparum luciferase growth in erythrocytes, 48 h. 5.9% of 310,000 active
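Luminescence readout; reporter = integrated firefly luciferase in P. falciparum. RBC culture at 2% hematocrit, 0.1% parasitemia final, 37 C/5% CO2; decreased signal taken as growth inhibition.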
Cycloheximide cs: counter-screen hit for Shiga toxin inhibitors, cycloheximide | cell reporter, cycloheximide protein synthesis inhibition counterscreen | 12% of 300,000 active | AID 2314 | max response, %; in the data active means max response mostly above about 13%, no sharp cut-off; inactive means mostly below about 14%; further: read at 38.3 µM for the half of the compounds with a filed dose
Large screens that a line does not name were inactive. Unless noted, the call rests on the fitted dose curve; in most records, active means well fitted inhibition curve with a large enough effect; inconclusive means small, poorly fitted or top-dose-only effect, or another doubt; inactive means no such curve, though single readings can be large or run the other way.

COc1ccccc1NC(=O)c1ccc2snnc2c1	Shiga toxin inh 41.6
CC(C)(C)c1ccc(OCC(=O)Nc2ccc3c4c(cccc24)C(=O)NC3=O)cc1	Pf growth 96h inconclusive, Pf growth 48h inconclusive
O=C(Nc1ccccc1O)c1nc(Cl)ccc1Cl	none
CCOC(=O)c1sc(NC(=O)c2ccccc2OCC)nc1C	Cycloheximide cs 36.3
O=C(Cc1cccs1)N1CCN(S(=O)(=O)c2cccc([N+](=O)[O-])c2)CC1	none
CC1CCC(NC(=O)Cn2ncc3ccccc32)CC1 (stereo not given)	Shiga toxin inh active, Cycloheximide cs 18
COc1ccccc1Nc1nc(N)nc(CSC(=S)N2CCCCC2)n1	Shiga toxin inh 59, Cycloheximide cs 31
Cc1cc2c(cc(C(=O)OCC(=O)NCc3ccco3)n2C)s1	Cycloheximide cs 15
CCCNC(=O)Nc1ccc(C(F)(F)F)cc1	Pf growth 96h inconclusive, Shiga toxin inh 43, Cycloheximide cs 18
Clc1cccc(Cl)c1COc1ccncc1	none
O=C(c1cc(COc2ccc(F)cc2Cl)on1)N1C[C@H]2CC[C@H]1C2	Pf growth 96h inconclusive, Shiga toxin inh 66.3, Cycloheximide cs 40.2
COC(=O)C1C(=O)c2c([nH]c(C(=O)OCCOC(C)C)c2C)CC1C (stereo not given)	Cycloheximide cs 16 (no result: Pf growth 96h, Pf growth 48h)
O=C(CSc1ccc(-c2ccc(F)cc2)nn1)N1CCCCC1	Shiga toxin inh 49.1
O=C(NCCn1c(C(F)(F)F)nc2ccccc21)[C@H]1CCCN1c1nc(CN2CCCCC2)cs1	Pf growth 96h inconclusive
C/C(=N/NC(=O)c1cc(C(C)C)[nH]n1)c1cccs1	none
Cc1ccc(NC(=O)c2sc3nc(N4CCOCC4)c4c(c3c2N)CC(C)(C)OC4)cc1	Pf growth 48h inconclusive, Cycloheximide cs 22
COc1ccc(NS(=O)(=O)c2cc(NC(=O)c3nc4nc(C)cc(C)n4n3)ccc2C)cc1	Pf growth 96h inconclusive, Pf growth 48h inconclusive
COc1ccc(S(=O)(=O)N2CCCC2)cc1C(=O)O	Pf growth 48h inconclusive
CC1CCN(CC(O)COCCOc2ccc(Br)cc2)CC1 (stereo not given)	Pf growth 96h inconclusive, Pf growth 48h inconclusive
COc1ccc2c(c1)CC/C(=C\c1ccc(C)o1)C2=O	Shiga toxin inh 91, Cycloheximide cs 56
CN(C)/C=C1\Oc2ccc3ccccc3c2C1=O	Shiga toxin inh 116, Cycloheximide cs 34
CCOC(=O)Cc1csc(N/N=C\c2cccc(Br)c2)n1	Shiga toxin inh 51.9, Cycloheximide cs 11.2
COc1ccc2nc(NCCO)[nH]c2c1	Pf growth 96h inconclusive
CC(=O)c1cc(C#N)c(N2CCCC2)nc1C	none
COC(=O)c1ccc(NC(=O)CSc2ccccn2)cc1	Shiga toxin inh 36, Cycloheximide cs 58 (no result: Pf growth 48h)
C/C(=N\O)C(C)Oc1ccc(Cl)cc1 (stereo not given)	none
Cc1ccc(NC(=O)c2ccc3c(c2)CCN3S(C)(=O)=O)cc1C	Shiga toxin inh 31, Cycloheximide cs 29
Cc1ccccc1NC(=O)c1cccc(C(F)(F)F)c1	none
COc1ccc(S(=O)(=O)Cc2ccc(C(=O)N3CCN(c4cccc(C)c4C)CC3)o2)cc1	Pf growth 48h inconclusive
COC(=O)c1sc(-c2ccc(Cl)cc2)cc1NC(=O)/C=C/C(=O)O	none
COc1ccc(CNC(=O)COC(=O)/C=C/c2cccc(Br)c2)cc1	none
CCS(=O)(=O)NCCc1csc(-c2ccccc2)n1	Shiga toxin inh 70.5, Cycloheximide cs 57.0
CC1=C(C(=O)OC(C)C)C(c2cccc(F)c2)N2C(=O)C(C)SC2=N1 (stereo not given)	Pf growth 96h inconclusive, Pf growth 48h 12µM
COc1ccccc1OCCNc1cc(N2CCCCC2)ccc1[N+](=O)[O-]	none
COc1ccc(C2Oc3ccccc3C3=C2C(c2cccs2)n2ncnc2N3)cc1 (stereo not given)	Pf growth 48h 8.28µM (no result: Pf growth 96h)
Cc1ccc(S(=O)(=O)N[C@@H](Cc2ccccc2)C(=O)N2CCC[C@@H]2C(=O)O)cc1	none
Cc1ccc(N(CC(=O)NC2CCCCC2)C(=O)CNC(=O)c2ccco2)cc1C	none
CC(=O)NCCc1csc(-c2ccccc2)n1	Pf growth 96h inconclusive, Cycloheximide cs 16.0
CCOc1cc(N2CCCC2)ccc1[N+](=O)[O-]	Pf growth 96h 6.6µM
Cc1ccc(NC(=O)C(C)SCc2ccccc2)cc1 (stereo not given)	Pf growth 96h inconclusive, Shiga toxin inh 82, Cycloheximide cs 30
CC(C)(C)N1C(=O)c2ccc(C(=O)Nc3ccc(C(=O)O)cc3)cc2C1=O	Pf growth 96h 9.3µM
COc1ccc2cc(-c3csc(-c4cccnc4)n3)ccc2c1	Cycloheximide cs 26 (no result: Pf growth 96h)
CC(C)=CCC/C(C)=C/CC/C(C)=N/O	none
CCOc1ccccc1NC(=S)NC1CC2CCC1C2 (stereo not given)	Pf growth 96h 5.2µM, Pf growth 48h inconclusive
Cn1c(=O)[nH]c(=O)c2c1nc(N1CCOCC1)n2CC(O)COc1ccc2ccccc2c1 (stereo not given)	Pf growth 96h 6.57µM
COc1ccc(C(=O)NNS(=O)(=O)c2ccccc2)cc1OC	none (no result: Shiga toxin inh)
CCOC(=O)[C@H]1[C@H]2COc3ccc(C)cc3[C@@H]2N2C(=O)[C@@H](C)NC(=O)[C@@]12C	Pf growth 96h inconclusive (no result: Shiga toxin inh, Cycloheximide cs)
Cn1cc(C(=O)N/N=C/C2=C(N3CCOCC3)C(=C\c3ccccc3)/CC2)ccc1=O	Pf growth 96h inconclusive
O=C(Nc1ccnn1C1CCN(Cc2ccc(CO)o2)CC1)c1ccccc1	Pf growth 96h inconclusive
O=C(NC(NC(=O)c1ccccc1)c1ccccc1)c1ccccc1	Pf growth 96h inconclusive (no result: Pf growth 48h)
O=C(COc1cccc(Cl)c1)Nc1cc(S(=O)(=O)N2CCOCC2)ccc1N1CCOCC1	Pf growth 96h inconclusive
c1ccc(-c2nc3c([nH]2)CCc2nonc2-3)cc1	Shiga toxin inh 78, Cycloheximide cs 31
O=C(CN(C(=O)CSc1nc2ccccc2o1)c1ccccc1F)NC1CCCCC1	none
CCOC(=O)c1ccc2c(c1)nc(SCC(=O)c1ccco1)n2CC	Pf growth 48h inconclusive
COc1ccccc1N1CCN(Cc2ccc(O)c3ncccc23)CC1	Pf growth 48h 2.6µM, Cycloheximide cs 21 (no result: Pf growth 96h)
Cc1cc(=O)[nH]c2c(C)c(N)ccc12	Pf growth 96h inconclusive
Cc1ccc2cc(C#N)c(N3CCCN(C(=S)NCCCN(C)C)CC3)nc2c1	Pf growth 96h inconclusive, Pf growth 48h 10µM
N#C/C(=C\c1c(N2CCCCCC2)nc2ccccn2c1=O)C(=O)NCc1ccco1	Pf growth 96h inconclusive, Pf growth 48h inconclusive, Cycloheximide cs 38
OC1CCCN(CC(O)COC(c2ccc(F)cc2)c2ccc(F)cc2)C1 (stereo not given)	Pf growth 96h 2.1µM, Pf growth 48h 2.6µM
CC1CCN(C(=O)CSc2nnc3c(n2)[nH]c2ccc(F)cc23)CC1	Pf growth 96h inconclusive, Pf growth 48h 1.7µM
COc1ccc(OCC(=O)NC(=O)c2ccccc2)c([N+](=O)[O-])c1	none (no result: Shiga toxin inh, Cycloheximide cs)
